The panel holds about 79,000 compounds, 15% with a hit somewhere; the sample as a whole holds those more often. Unmarked numbers belong to inactive results. Active and inactive are the calls of the source. Cut-off read from the data, not from the text of the source: active = growth inhibition above about 70%; inactive = the rest.
How the values were obtained:
[1] = NCI Yeast Anticancer Drug Screen. Data for the rad50 strain (AID 155);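 note: 0% = growth of vehicle-only cultures of the same strain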; conditions: S. cerevisiae rad50 strain growth inhibition, hits give high values
In short: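 Inhibition values express reduced yeast growth in compound-treated cultures relative to vehicle-treated controls.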

[2] = NCI Yeast Anticancer Drug Screen. Data for the mec2-1 strain (AID 157); conditions: S. cerevisiae mec2-1 strain, hits give high values
In short: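 Cells of the genetically defined mec2-1 yeast strain are incubated with test compound. Inhibition of growth is calculated against vehicle-treated controls.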

[3] = NCI Yeast Anticancer Drug Screen. Data for the sgs1 mgt1 strain (AID 161);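 note: 0% = growth of cultures given vehicle only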; conditions: S. cerevisiae sgs1 mgt1 strain, hits give high values
In short: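 Genetically altered yeast, compound exposure, growth inhibition relative to vehicle.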

[4] = NCI Yeast Anticancer Drug Screen. Data for the cln2 rad14 strain (AID 165);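 note: 0% = growth equal to vehicle treated cultures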; conditions: S. cerevisiae cln2 rad14 strain, hits give high values
In short: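 The screen exposed genetically defined yeast (cln2 rad14) to test compounds and scored growth inhibition relative to vehicle-treated controls.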

[5] = NCI Yeast Anticancer Drug Screen. Data for the bub3 strain (AID 167); conditions: S. cerevisiae bub3 mutant strain, hits give high values
In short: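 Steps: expose the mutant yeast strain to compound; grow alongside vehicle-treated cultures; measure growth; express inhibition against the vehicle cultures.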

[6] = NCI Yeast Anticancer Drug Screen. Data for the mlh1 rad18 strain (AID 175); conditions: S. cerevisiae mlh1 rad18 strain growth inhibition, hits give high values
In short: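 Compound-treated yeast growth, normalised to vehicle controls. Strain bears defined DNA repair mutations.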

[7] = at 5.0 µM (retest, dose inferred, filed as 0.5)
[8] = at 50.0 µM (retest, dose inferred, filed as 5.0)

| SMILES | growth inhibition [1, 7] | growth inhibition [1, 8] | growth inhibition ([1]; at 50.0 µM) | growth inhibition [2, 7] | growth inhibition [2, 8] | growth inhibition ([2]; at 50.0 µM) | growth inhibition [3, 7] | growth inhibition [3, 8] | growth inhibition ([3]; at 50.0 µM) | growth inhibition [4, 7] | growth inhibition [4, 8] | growth inhibition ([4]; at 50.0 µM) | growth inhibition [5, 7] | growth inhibition [5, 8] | growth inhibition ([5]; at 50.0 µM) | growth inhibition [6, 7] | growth inhibition [6, 8] | growth inhibition ([6]; at 50.0 µM) |
| --- | --- | --- | --- | --- | --- | --- | --- | --- | --- | --- | --- | --- | --- | --- | --- | --- | --- | --- |
| O=C1NC(=O)C(Cc2ccccc2)(Cc2ccccc2)S1 | 5% | 98% (active) | 99.2% (active) | 10% | 99% (active) | 99.4% (active) | -16% | 98% (active) | 99.3% (active) | 21% | 99% (active) | 99.2% (active) | 17% | 99% (active) | 99.5% (active) | 6% | 99% (active) | 99.2% (active) |
| CCSc1c2ccccc2nc2c(OC)ccc(OC)c12 | 3% | 70% (active) | 88.7% (active) | -3% | 23% | 35.4% | -7% | 30% | 63.1% | -7% | -7% | 48.7% | -7% | 20% | 39.4% | -3% | 54% | 90.3% (active) |
| O=C1c2ccccc2-c2nnc3c(c21)Cc1ccccc1C3 | -4% | 38% | 50.9% | -21% | 16% | 43% | -7% | 1% | 17.1% | -8% | 27% | 40.5% | 9% | 26% | 67.5% | -6% | 37% | 71% (active) |
| CC(/C=C/NNC1=NC(c2ccccc2)C(c2ccccc2)=NN1)Sc1ccccc1N (configuration not stated) | 43% | 43% | 92.8% (active) | 22% | 22% | 93.2% (active) | 31% | 31% | 90.7% (active) | 18% | 18% | 90.8% (active) | 25% | 25% | 92.9% (active) | 17% | 17% | 91.3% (active) |
| Cc1ccc(/C=N/Nc2ccc([N+](=O)[O-])cc2[N+](=O)[O-])cc1 | -2% | -4% | 19.4% | -1% | -2% | -8.75% | -3% | -3% | 10.6% | -4% | -9% | 20.1% | -3% | -4% | -9.15% | -4% | -4% | -3.9% |
| CCCCCCCCCCCCCC/[N+]([O-])=C/c1ccc([N+](=O)[O-])o1 | 7% | 18% | 50.1% | 2% | 10% | 45.3% | 8% | 70% (active) | 50.1% | 8% | 13% | 29.8% | 0% | 14% | 78% (active) | 8% | 79% (active) | 54.2% |
| CCCCCCc1ccc(O)cc1O | 5% | 98% (active) | 99.5% (active) | -3% | 100% (active) | 99.8% (active) | -1% | 100% (active) | 99.5% (active) | -4% | 99% (active) | 99.5% (active) | -1% | 99% (active) | 99.5% (active) | -1% | 99% (active) | 36% |
| [N-]=[N+]=Nc1ccnc2ccc(C3CCCCC3)cc12 | -8% | 99% (active) | 56.5% | -8% | 100% (active) | 30.9% | -8% | 99% (active) | 94.8% (active) | 6% | 99% (active) | 51.1% | -4% | 99% (active) | 67.3% | -2% | 99% (active) | 91.7% (active) |
| CC(C)CCCC(O)CNCc1ccccc1 (configuration not stated) | 9% | 27% | -1.95% | 17% | 38% | 11.4% | 13% | -11% | 28.2% | 13% | 36% | -18.9% | 5% | 44% | 82% (active) | 7% | 15% | 10.2% |
| CN(/N=C\c1cccc([N+](=O)[O-])c1)C(c1cccc([N+](=O)[O-])c1)N(C)/N=C/c1cccc([N+](=O)[O-])c1 (configuration not stated) | -1% | 34% | 43% | -1% | 45% | 48.4% | 2% | 74% (active) | 68.5% | 0% | 17% | 8.75% | -7% | 16% | 16.5% | 0% | 40% | 40.6% |
| Cc1c(O)c(Br)c(Br)c(Br)c1Br | 82% (active) | 94% (active) | 95.5% (active) | 78% (active) | 97% (active) | 87.1% (active) | 81% (active) | 96% (active) | 96.1% (active) | 93% (active) | 96% (active) | 94.7% (active) | 84% (active) | 96% (active) | 93% (active) | 87% (active) | 95% (active) | 94.1% (active) |
| COc1ccc2c(Cc3ccccc3)c3[n+](cc2c1OC)CCc1cc2c(cc1-3)OCO2 | 2% | 98% (active) | 98.8% (active) | 8% | 97% (active) | 99.2% (active) | 4% | 99% (active) | 99% (active) | -1% | 98% (active) | 98.2% (active) | 12% | 98% (active) | 98.8% (active) | -4% | 97% (active) | 98.9% (active) |
| CCCCCCCCCCCCNc1ccccn1 | -3% | 98% (active) | 18.4% | 25% | 99% (active) | 21.2% | 42% | 99% (active) | 69.8% | 6% | 99% (active) | 56% | 29% | 99% (active) | 48% | 37% | 99% (active) | 80.8% (active) |
| CC(=O)C1CCC2C1(C)CC1OC13C21C=CC2(CC(O)CCC23C)C2C(=O)OC(=O)C21 (configuration not stated) | -1% | 98% (active) | 99.4% (active) | 4% | 97% (active) | 91.5% (active) | 2% | 99% (active) | 99.3% (active) | 3% | 98% (active) | 99.6% (active) | 2% | 98% (active) | 95.7% (active) | 23% | 99% (active) | 99.2% (active) |
| CNc1ccc(F)cc1SSc1cc(F)ccc1NC | 97% (active) | 98% (active) | 99% (active) | 94% (active) | 99% (active) | 99.5% (active) | 95% (active) | 99% (active) | 99.4% (active) | 10% | 99% (active) | 99% (active) | 38% | 99% (active) | 99.2% (active) | 97% (active) | 99% (active) | 99.2% (active) |
| Cc1cc(O)n(Cc2ccccc2)c(=O)c1 | -151% | 34% | 48.5% | -51% | -36% | 9.75% | -67% | 33% | 34.6% | -60% | -45% | -4.75% | -70% | 4% | 47.9% | -123% | 7% | 67.1% |
| C=CNC(=O)Oc1ccccc1 | -128% | -156% | -9.95% | -35% | -59% | 30.2% | -47% | -62% | 12.7% | -57% | -73% | 44% | -64% | -81% | -3% | -121% | -130% | 6.25% |
| CCCCCCCCCCCCOC(=O)C[N+]1(C)CCCCC1 | 92% (active) | 99% (active) | 43.5% | 93% (active) | 99% (active) | 99.8% (active) | 99% (active) | 99% (active) | 39.4% | 67% | 99% (active) | 98.5% (active) | 99% (active) | 99% (active) | 99.7% (active) | 33% | 99% (active) | 99.5% (active) |
| CCOC(=O)c1ccc(C(C)C)cc1 | 3% | 96% (active) | 40.5% | 3% | 100% (active) | 79.6% (active) | 3% | 94% (active) | 55.5% | -1% | 97% (active) | 21.6% | 4% | 99% (active) | 84.3% (active) | 4% | 96% (active) | 62.1% |

— PubChem BioAssay (NCI)
